Screens: PubChem, National Center for Advancing Translational Sciences (NCATS)
This is a sample that favours compounds with a hit; in the whole collection about 21% have one here.
TDP1 cell CPT: qHTS for Inhibitors of human tyrosyl-DNA phosphodiesterase 1 (TDP1): qHTS in cells in presence of CPT | chicken DT40 Tdp1-/-;hTDP1 cells + 20 nM CPT, ATP luminescence, 48 h | Potency, µM (top dose mostly 46.2 µM), most hits filed as inhibitors | 420,000 compounds, 12% hits; further: nearly all actives have a fitted effect of over 55% in size
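Chicken DT40 Tdp1-/- cells complemented with human TDP1, 400 cells/well, exposed to compounds plus 20 nM camptothecin for at least 48 h at 37 C; viability read as ATP content by CellTiter-Glo luminescence.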
IL-1B inflam inh: qHTS for Inhibitors of Inflammasome Signaling: IL-1-beta AlphaLISA Primary Screen; THP-1 LPS/ATP IL-1B secretion, AlphaLISA, 16 h; hits give low values; 360,000 compounds, 4.7% hits; activity change, % at 57.5 µM; AID 743279, 2014; in the data active means activity change below about -50%; inconclusive means mostly about -30% to -49%
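Secreted IL-1B measured by AlphaLISA bead assay after 16 h compound exposure of THP-1 cells; compounds (final up to 57.5 uM) added 1 h before LPS (250 ng/mL) and ATP (1.25 mM) stimulation; lower signal means less secretion.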
D3 ag: qHTS of D3 Dopamine Receptor Agonist: qHTS; D(3) dopamine receptor (Homo sapiens), P35462; D3R DiscoveRx beta-arrestin cells, luminescence, 90 min; max activation, %; 410,000 compounds, 0.58% hits; in the data active means max activation above about 30%
Target sequence (P35462 whole entry, looked up): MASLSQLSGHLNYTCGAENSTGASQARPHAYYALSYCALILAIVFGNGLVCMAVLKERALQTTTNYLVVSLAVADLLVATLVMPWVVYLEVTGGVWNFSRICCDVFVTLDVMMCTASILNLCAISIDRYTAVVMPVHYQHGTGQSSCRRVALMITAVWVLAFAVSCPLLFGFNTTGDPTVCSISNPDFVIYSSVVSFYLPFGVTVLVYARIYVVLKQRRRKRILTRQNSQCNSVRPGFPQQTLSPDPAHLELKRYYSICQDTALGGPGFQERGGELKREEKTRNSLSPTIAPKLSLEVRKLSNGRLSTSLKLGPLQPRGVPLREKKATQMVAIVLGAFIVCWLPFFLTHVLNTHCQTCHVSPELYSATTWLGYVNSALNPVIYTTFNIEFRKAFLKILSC
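Agonist-mode cell screen: cells plated at 1500/well and incubated overnight at 37 °C, then exposed to library compounds for 90 min at 37 °C. Detection reagent was added for 30–60 min at room temperature, and luminescence was read.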
ClpP mod: qHTS Assay for Activators of ClpP; ATP-dependent Clp protease proteolytic subunit (Bacillus subtilis (strain 168)), P80244; purified B. subtilis ClpP, FRET peptide cleavage, 20 min; Potency, µM (top dose mostly 57.5 µM); 340,000 compounds, 1.9% hits; AID 651965, 2013; active means well fitted falling curve with a large enough effect; inconclusive means small, poorly fitted or top-dose-only effect; inactive means no such curve, though single readings can be large or run the other way; further: the source files actives as falling curves though it sought activators and does not explain the sign; nearly all actives have a fitted effect of over 65% in size
Target sequence (P80244 whole entry, looked up): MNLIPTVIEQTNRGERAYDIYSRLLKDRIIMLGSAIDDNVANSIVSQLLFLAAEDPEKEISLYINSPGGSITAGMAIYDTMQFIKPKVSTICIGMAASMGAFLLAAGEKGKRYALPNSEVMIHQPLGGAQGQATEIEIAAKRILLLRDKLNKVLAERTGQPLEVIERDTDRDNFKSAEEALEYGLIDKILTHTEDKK
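FRET quenching reversal measured ClpP activation: 10 microg/mL B. subtilis ClpP at pH 8 with the FRET-FV decapeptide, read at 430 nm after 320 nm excitation. The 20-min minus 0-min signal was scaled between DMSO/no-enzyme wells and ADEP (5.8 microM final).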
DT40 TDP1 no CPT: qHTS for Inhibitors of human tyrosyl-DNA phosphodiesterase 1 (TDP1): qHTS in cells in absence of CPT. DT40 Tdp1-/- hTDP1 cells, no CPT, ATP luminescence, 48 h. Potency, µM (series often up to 46.2 µM), most hits filed as inhibitors. 420,000 compounds, 15% hits. AID 686978, 2013; further: nearly all actives have a fitted effect of over 55% in size
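Stably hTDP1-transfected Tdp1-null chicken DT40 cells were treated with library compounds minus camptothecin and grown for at least 48 hr at 37 °C, after which cellular ATP was quantified by luminescence.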
D3 antag: qHTS of D3 Dopamine Receptor Antagonist: qHTS; D(3) dopamine receptor (Homo sapiens), P35462; D3R cells, DiscoveRx beta-arrestin luminescence, antagonist mode; hits give low values; max response, negative = inhibition, %; 360,000 compounds, 2.5% hits; in the data active means max response below about -50%; inconclusive means no clear call, values can overlap the other calls
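Cells plated overnight at 1500 cells/well, then exposed to library compounds with dopamine controls for 90 minutes at 37 degrees C. DiscoveRx reagent added for 30–60 minutes at room temperature; luminescence read, quantitative HTS format.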
Numbers stand for hits; i = inactive; ? = inconclusive; nt = no result shown. Unless noted, the call rests on the fitted dose curve; in most records, active means well fitted inhibition curve with a large enough effect; inconclusive means small, poorly fitted or top-dose-only effect; inactive means flat fitted curve, though single readings scatter.

SMILES	TDP1 cell CPT	IL-1B inflam inh	D3 ag	ClpP mod	DT40 TDP1 no CPT	D3 antag
Cc1ccccc1NC(NC(=O)c1cccs1)C(Cl)(Cl)Cl (stereo not drawn)	?	i	i	25.1µM	?	i
O=S(=O)(O)c1cc(O)c2c(N=Nc3ccc(Nc4ccccc4)c4c(S(=O)(=O)O)cccc34)cc(S(=O)(=O)O)cc2c1	19µM	nt	i	nt	13µM	nt
COC(=O)c1sccc1S(=O)(=O)N1CCN(c2ccc(C)cc2C)CC1	?	nt	i	i	23µM	nt
CC1NC(=O)NC1CCCCCC(=O)NCCc1ccccc1 (stereo not drawn)	i	-96	i	i	i	i
O=C(c1[nH]c(C(F)(F)F)nc1-c1ccccc1)N1CCN(c2ncccn2)CC1	29µM	i	i	i	?	i
CCN1CCCC1CN(Cc1cc2ccc(C)c(C)c2[nH]c1=O)C(=O)Nc1ccccc1OC (stereo not drawn)	18µM	?	i	i	?	i
CCOc1ccc(N2CC(c3nc4ccccc4n3CCOc3ccccc3OC)CC2=O)cc1 (stereo not drawn)	?	nt	i	i	23µM	nt
Nc1cc(=O)[nH]c(SCC(=O)Nc2ccc(N3CCOCC3)cc2)n1	i	i	i	i	i	i
COc1cccc(C2N(Cc3ccccc3)C(=O)C2(F)F)c1OC (stereo not drawn)	i	i	i	nt	i	i
COc1ccccc1NC(=O)COC(=O)c1cnc(C)cn1	i	i	i	nt	i	i
COc1ccc(CN(CC2CCC(C(=O)O)CC2)C(=S)Nc2cc(C)ccc2C)cc1 (stereo not drawn)	i	i	i	i	i	i
O=C(C[C@@H]1C[C@H]2c3cc(NC(=O)c4cccnc4)ccc3O[C@H]2[C@H](CO)O1)NCc1ccc(Oc2ccccc2)cc1	13µM	i	i	i	5.8µM	i
CC(=O)OCCN1CCN(C(=O)CN2C(=O)NC(c3ccccc3)(c3ccccc3)C2=O)CC1	i	i	i	i	i	i
Cc1onc(-c2ccccc2Cl)c1C(=O)N1CC(C)CC(C)C1 (stereo not drawn)	14.6µM	i	i	nt	10.3µM	i
CCN1CCCc2cc(CN(CCN3CCOCC3)C(=S)Nc3ccc(OC)cc3)ccc21	i	i	i	i	i	i
CCOc1ccc(N(CC)S(=O)(=O)N2CCCC(C(=O)Nc3cc(Cl)ccc3C)C2)cc1 (stereo not drawn)	21µM	nt	i	i	16µM	nt
CCOC(=O)c1c(-c2ccco2)csc1NC(=O)CSc1nnc(N)s1	?	i	i	i	?	i
O=C(NCc1ccccc1)C1C(c2ccc3c(c2)OCO3)=Nc2ccccc2N1C(=O)c1cccc2ccccc12 (stereo not drawn)	i	i	i	?	?	i
CCOc1ccc2c(c1)-c1c(ssc1=S)C(C)(C)N2C(=O)CSC1=NCCS1	?	-54	i	i	12µM	?
CCOC(=O)/C(=C\c1cccc(O)c1)c1nc2sc(C)c(C)c2c(=O)[nH]1	9.2µM	-102	i	i	23µM	-58
CC(C)(C)OC(=O)C(Cc1ccc(OC(C)(C)C)cc1)NC(=O)CNC(=O)OCc1ccccc1 (stereo not drawn)	16µM	-71	i	i	12µM	i
Cc1cccc(N/N=C/c2ccc(C)s2)c1	29µM	i	i	i	?	i
COc1cccc(C(=O)/C=C/Nc2ccc(S(=O)(=O)Nc3ccc(C(C)=O)cc3)cc2)c1	?	i	i	i	16µM	i
CCCCCCCCCC(=O)NNC(=O)c1c(O)c2ccccc2n(CCC)c1=O	?	i	i	nt	?	i
NC(=S)N/N=C/c1cccc(Br)c1	?	i	i	i	?	i
SMILES	TDP1 cell CPT	IL-1B inflam inh	D3 ag	ClpP mod	DT40 TDP1 no CPT	D3 antag
O=S(=O)(N[C@H](CO)Cc1ccccc1)c1ccc(Br)cc1F	i	i	i	i	i	i
CCOc1ccc(N(CC)S(=O)(=O)N2CCCC(C(=O)NCCc3ccc(OC)cc3)C2)cc1 (stereo not drawn)	?	nt	i	i	?	nt
CCn1c(SCC(=O)Nc2ccc(NC(C)=O)cc2)nc2c1c(=O)n(C)c(=O)n2C	i	i	i	nt	?	i
CCC(=O)N1c2ccc(S(=O)(=O)N3CCN(c4ccc([N+](=O)[O-])cc4)CC3)cc2CC1C (stereo not drawn)	9.2µM	i	i	i	7.3µM	i
O=C(Nc1ccccc1Cl)c1cc(C2CCCN(C(=O)c3cccs3)C2)on1 (stereo not drawn)	i	i	i	i	i	i
CN(C)c1ccc(CNC(=O)Cn2ccc3cc(S(=O)(=O)N4CCCCCC4)ccc32)cc1	?	nt	i	i	5.8µM	nt
C[C@]12CC[C@@H]3c4ccc(O)cc4C(=O)C[C@H]3[C@@H]1CC[C@@H]2O	i	i	i	i	i	i
CCOc1ccc(/C=C/C(=O)c2ccc(-c3ccccc3)cc2)cc1	?	i	i	i	?	i
Cc1nc2ccccn2c1-c1csc(Nc2cccc(C(=O)O)c2)n1	i	i	i	nt	i	i
Cc1ccc(OCC(O)Cn2c3ccccc3c3ccccc32)cc1 (stereo not drawn)	?	-84	i	i	13µM	i
COc1cc(OC)c(/C=C/c2nccc3ccccc23)c(OC)c1	0.071µM	nt	nt	i	0.1µM	nt
CN1C(=S)SC(N(O)C(=O)Nc2cccc3ccccc23)C1(C)C (stereo not drawn)	i	i	i	31.6µM	?	i
COc1ccc(-c2cc(C(F)(F)F)nc(SCCC(=O)Nc3cc(C)on3)n2)cc1	i	i	i	35µM	i	i
C[C@H](CO)N1C[C@H](C)[C@@H](CN(C)S(=O)(=O)c2cccs2)Oc2ccc(NC(=O)NC3CCCCC3)cc2C1=O	?	i	i	i	?	i
C=CC[C@@H](Cc1ccc(F)cc1)C(=O)OC[C@H]1CCCN1C(=O)[C@H](CC=C)CC(=O)NCCO	?	i	i	i	?	i
CCN(CC)CCNC(=O)c1nn(-c2ccc(OC)c(Cl)c2)c(=O)c2c1c1ccccc1n2C	i	nt	i	i	i	nt
Cc1cc(C(=O)OC(C(=O)Nc2cccc(C(F)(F)F)c2)c2ccccc2)c(C)o1 (stereo not drawn)	?	i	i	i	21µM	i
O=C(NNC(=S)Nc1ccccc1)c1ccco1	i	i	i	i	i	?
CCCOC(=O)c1ccc(NC(=O)C2CC(=O)N(c3ccc(C)cc3)C2)cc1 (stereo not drawn)	nt	nt	i	i	nt	nt
CCCOC(=O)c1ccc(NC(=O)c2nc3nc(C)cc(C)n3n2)cc1	i	i	i	i	?	i
CCn1ccc2cc(S(=O)(=O)N3CCC(C(=O)NCCc4ccc(C)cc4)CC3)ccc21	?	nt	i	i	?	nt
COc1ccc(N2C(=O)NC(NS(=O)(=O)c3ccc(NC(C)=O)cc3)(C(F)(F)F)C2=O)cc1 (stereo not drawn)	i	i	i	i	i	i
CCC(NC(=O)CCc1nnc(-c2cc(C)on2)o1)C12CC3CC(CC(C3)C1)C2 (stereo not drawn)	21µM	i	i	i	16µM	i
O=C(COc1ccc(Nc2ccccc2)cc1)OCC(=O)N1CCCCC1	i	i	i	i	i	i
OC(COc1ccc(OCC(O)CN2CCN(Cc3ccccc3)CC2)cc1)CN1CCN(Cc2ccccc2)CC1 (stereo not drawn)	?	?	i	nt	?	?
